Screening results (PubChem BioAssay)
Rows were chosen to be rich in hits. Some 4.3% of all compounds tested hit in one or more screens of this group.
HSF1 inh – HSF1 inhibition; NIH3T3-HGL HSE-luciferase, MG132-induced, luminescence 8 h; stronger effect = lower value; activity change, negative = inhibition, % at 7.5 µM (by protocol); 300,000 tested, 0.77% active;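 active = more than half of replicate wells show activity change below -50%, luminescence cut by over half; inconclusive = some wells, but at most half, below -50%; inactive = no replicate well below -50%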;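 note: luciferase reports HSF-1 transcriptional activity via heat shock element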
MITF TRPM1 HTS – increases MITF-driven TRPM1 promoter luciferase signal | SK-MEL-5 TRPM1-promoter luciferase, 24 h; % of positive control, neutral wells = 0 | 300,000 tested, 0.75% active | activation, % at 12.5 µM | AID 588334;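 active = mean activation of at least 80% with every replicate also reaching 80%; inconclusive = mean reaches 80% but some replicate falls short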
HSF1 activator – increases HSF-1 driven luciferase reporter signal; AID 504408; 300,000 tested, 1.7% active; activation, % at 9 µM; NIH3T3-HGL HSF-1 luciferase reporter, MG132, 8 h; 100% = twice DMSO control signal;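 active = mean replicate activation of at least 50% with a set share of replicates each reaching 50%; inconclusive = only one of those two conditions met; inactive = mean below 50% and too few replicates reaching it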
esBAF inh – inhibitors of esBAF chromatin remodeling in mouse ES cells; reporter increase, % at 12.5 µM; 350,000 tested, 2% active; AID 602393; Bmi1-luciferase knock-in reporter, 24 h; 100% = twice the neutral-well signal; in the data active = activation above about 40%; inconclusive = no clear call, values can overlap the other calls;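 note: a rise in the Bmi1 reporter signal indicates esBAF inhibition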
Wnt act – activates Wnt/beta-catenin signaling in a reporter cell assay. activation, % at 9.35 µM. activator, plate reader. 300,000 tested, 1.2% active. AID 743398; in the data active = activation above about 30%, passing the limit was not always enough; inconclusive = no clear call, values can overlap the other calls
SMARCA2 act – SMARCA2 function activation, primary screen; MG213 cells, MMTV-luciferase reporter, dexamethasone, overnight; activation, % at 9.1 µM; 370,000 tested, 1% active; in the data active = activation above about 7.8%
Each line names hits and unclear results; the compound was inactive in the other large screens.

C[C@@H]1CN([C@@H](C)CO)S(=O)(=O)c2ccc(C#CC(C)(C)O)cc2O[C@@H]1CN(C)Cc1ccccc1	none (no result: HSF1 inh, MITF TRPM1 HTS, HSF1 activator, Wnt act, SMARCA2 act)
CS(=O)(=O)Nc1cccc(-c2cnc3ccccc3n2)c1	MITF TRPM1 HTS 98
O=C(NC1CCCN(Cc2ccc(Cl)cc2)C1)c1c(F)cccc1F (stereo not given)	none
Cc1ccc(C(=O)Cn2nnc3ccccc32)cc1C	MITF TRPM1 HTS 110, HSF1 activator 58, Wnt act 47
O=C(O)C[C@H]1C[C@@H]2c3cc(NC(=O)C4CCC4)ccc3O[C@@H]2[C@H](CO)O1	none (no result: HSF1 inh, MITF TRPM1 HTS, HSF1 activator, Wnt act, SMARCA2 act)
CCOC(=O)c1ccc(NC(=O)CNS(=O)(=O)c2ccccc2)cc1	none (no result: HSF1 inh, HSF1 activator)
CC(CCc1ccccc1)NC(=O)C(Cc1ccccc1)NS(=O)(=O)c1cccs1 (stereo not given)	none
Cc1ccc(NC(CC(=O)c2ccccc2)C(=O)O)cc1Cl (stereo not given)	Wnt act 53 (no result: esBAF inh)
CC(C)C(=O)Nc1ccc2c(c1)C(=O)N(C)[C@H]1CC[C@@H](CC(=O)NCc3ccc(F)cc3)O[C@@H]1CO2	none (no result: HSF1 inh, MITF TRPM1 HTS, HSF1 activator, Wnt act, SMARCA2 act)
C[C@H](CO)N1C[C@H](C)[C@@H](CN(C)S(=O)(=O)c2ccc(F)cc2)Oc2ccc(NC(=O)Nc3ccc4c(c3)OCO4)cc2CC1=O	none (no result: HSF1 inh, MITF TRPM1 HTS, HSF1 activator, Wnt act, SMARCA2 act)
COc1cc(NC(=O)c2cccc([N+](=O)[O-])c2)ccc1NC(=O)c1ccco1	none (no result: esBAF inh)
CCN(CC)S(=O)(=O)c1cccc(C(=O)N/N=C(\C)c2cccs2)c1	MITF TRPM1 HTS 100.6, esBAF inh inconclusive (no result: HSF1 inh, HSF1 activator)
CC1CC1C(=O)Nc1nc2ccc(Cl)cc2s1 (stereo not given)	HSF1 activator 61, Wnt act 54 (no result: esBAF inh)
C(=N\Nc1nc2ccccc2s1)/c1ccco1	HSF1 activator 65
COCc1ccc(C(=O)N(C)CC2CCCN(CCc3ccc(Cl)cc3)C2)o1 (stereo not given)	none
Cc1cccc(C(=O)Nc2ccc3ccccc3c2)c1	HSF1 activator 66, esBAF inh 47
N#C/C(=C/c1ccc(OCc2ccc(C(=O)O)cc2)cc1)C(=O)Nc1ccccc1	none (no result: Wnt act, SMARCA2 act)
COc1ccc(C(=O)Cn2c(C(=O)/C=C/c3ccccc3)nc3ccccc32)cc1	HSF1 activator 341 (no result: MITF TRPM1 HTS, Wnt act)
O=C1CNC(=S)N1CCc1ccc(O)c(O)c1	Wnt act 50 (no result: MITF TRPM1 HTS, esBAF inh)
O=C(C[C@H]1CC[C@H]2[C@@H](COC[C@@H](O)CN2Cc2nccs2)O1)NCc1ccccc1	none (no result: HSF1 inh, MITF TRPM1 HTS, HSF1 activator, Wnt act, SMARCA2 act)
C[C@@H]1CN([C@H](C)CO)S(=O)(=O)c2ccc(C3=CCCC3)cc2O[C@@H]1CN(C)Cc1ccccc1F	none (no result: HSF1 inh, MITF TRPM1 HTS, HSF1 activator, Wnt act, SMARCA2 act)
CN(C)CC(=O)N[C@@H]1C=C[C@H](CC(=O)NCCN2CCCCC2)O[C@H]1CO	none (no result: HSF1 inh, MITF TRPM1 HTS, HSF1 activator, Wnt act, SMARCA2 act)
CN(C)c1nc(-c2ccc([N+](=O)[O-])cc2)cs1	MITF TRPM1 HTS inconclusive, esBAF inh 67 (no result: Wnt act)
Brc1ccc(COc2cccc3cccnc23)cc1	HSF1 activator 65, esBAF inh 71 (no result: MITF TRPM1 HTS)
CCOC(=O)c1ccc(NC(=O)C2C3CCCCC32)cc1 (stereo not given)	MITF TRPM1 HTS 82.2, HSF1 activator inconclusive, esBAF inh inconclusive
O=C(c1ccc([N+](=O)[O-])cc1)N1CCN(c2ncc(Br)cn2)CC1	HSF1 inh -75.8
CCCNC(=O)N(C)C[C@H]1Oc2ncc(C#CC3CC3)cc2C(=O)N([C@H](C)CO)C[C@@H]1C	none (no result: HSF1 inh, MITF TRPM1 HTS, HSF1 activator, Wnt act, SMARCA2 act)
O=C(NCc1nnc(SCc2ccc(F)cc2)n1-c1ccccc1)C12CC3CC(CC(C3)C1)C2	HSF1 activator 62 (no result: esBAF inh, Wnt act)
CCc1nc(SCC(=O)c2ccc(Cl)s2)c2oc3ccccc3c2n1	HSF1 activator 84.2 (no result: Wnt act, SMARCA2 act)
Cc1ccc(/C=C(\C#N)C(=O)NCC2CCCO2)o1 (stereo not given)	Wnt act 78
CC(C)(C)c1ccc(Cn2c(=N)n(CC(O)c3ccco3)c3ccccc32)cc1 (stereo not given)	HSF1 activator 56 (no result: esBAF inh, Wnt act, SMARCA2 act)
Cc1cccc(-c2noc(-c3ccccc3C(=O)NCc3ccco3)n2)c1	HSF1 activator 64
COc1ccc(CNC(=O)N(C)C[C@H]2OCc3ccccc3-c3c(n(C)c4ccccc34)C(=O)N([C@@H](C)CO)C[C@@H]2C)cc1	none (no result: HSF1 inh, MITF TRPM1 HTS, HSF1 activator, Wnt act, SMARCA2 act)
Cc1ccc(/C=C/C(=O)N2CC(C)CC(C)C2)o1 (stereo not given)	HSF1 activator 51.2 (no result: Wnt act)
COc1ccc(NC(=O)c2ccccc2O)c(OC)c1	esBAF inh 53
CC(C)(C)c1ccc(C(=O)NC(=S)Nc2nc3c(s2)CCCC3)cc1	HSF1 inh -59
CSCCC(NS(=O)(=O)c1cccc(C(F)(F)F)c1)C(=O)N1CCN(C(=O)c2ccco2)CC1 (stereo not given)	none (no result: HSF1 inh, HSF1 activator)
Cc1noc(C)c1S(=O)(=O)Nc1ccc2c(c1)C(=O)N([C@H](C)CO)C[C@@H](C)[C@H](CN(C)Cc1ccccc1)O2	none (no result: HSF1 inh, MITF TRPM1 HTS, HSF1 activator, Wnt act, SMARCA2 act)
CSCCC(NC(=O)c1ccccc1)C(=O)OCC(=O)Nc1ccc(C)c(Cl)c1 (stereo not given)	none (no result: MITF TRPM1 HTS)
COc1ccc2c(c1OC)C(=O)N(c1ccc(F)cc1)C2	MITF TRPM1 HTS inconclusive, Wnt act 38
COc1ccc(OC)c(Nc2ncnc3c2cnn3-c2ccccc2)c1	none (no result: Wnt act)
CC(C)(C)c1ccc(/C=C(\C#N)C(=O)Nc2ccccn2)cc1	HSF1 inh -59
O=C1/C(=C/c2ccc([N+](=O)[O-])cc2)C=C(c2ccccc2)N1c1ccc(O)cc1	HSF1 activator 94.6 (no result: esBAF inh)
Cc1ccccc1/C=C/c1nc2ccccc2c(=O)[nH]1	Wnt act 39
COc1cc(C2CC(c3cccnc3)=NN2c2ccc(F)cc2)cc(OC)c1OC (stereo not given)	HSF1 activator 64.8 (no result: esBAF inh)
CCCC12CN3CC(C)(CN(C1)C3c1ccc3c(c1)OCO3)C2=O (stereo not given)	HSF1 activator 66.1
Cc1ccc(N2CN(Cc3ccco3)CNC2=S)cc1	Wnt act 36 (no result: esBAF inh)
CO[C@H]1CN(C)C(=O)c2cc(NC(=O)Nc3c(C)noc3C)ccc2OC[C@H](C)N(CC2CC2)C[C@@H]1C	none (no result: HSF1 inh, MITF TRPM1 HTS, HSF1 activator, Wnt act, SMARCA2 act)
O=C1C=C(c2ccc3[nH]ccc3c2)CCC1	MITF TRPM1 HTS inconclusive, esBAF inh 88.0, Wnt act 46.4
C[C@@H]1CN([C@H](C)CO)S(=O)(=O)c2ccc(C3=CCCC3)cc2O[C@@H]1CN(C)C(=O)c1cnccn1	none (no result: HSF1 inh, MITF TRPM1 HTS, HSF1 activator, Wnt act, SMARCA2 act)
CC1CCCC(NC(=O)CCn2c(=S)oc3ccccc32)C1C (stereo not given)	none
C[C@@H]1CN([C@H](C)CO)S(=O)(=O)c2ccc(C#Cc3cccc(F)c3)cc2O[C@@H]1CN(C)CC1CC1	none (no result: HSF1 inh, MITF TRPM1 HTS, HSF1 activator, Wnt act, SMARCA2 act)
CCC(=O)N1C[C@@H](O)COC[C@@H]2O[C@@H](CC(=O)N3CCCCC3)CC[C@H]21	none (no result: HSF1 inh, MITF TRPM1 HTS, HSF1 activator, Wnt act, SMARCA2 act)
Cc1cc(NC(=O)c2c(F)cccc2Cl)no1	none (no result: esBAF inh)
COc1ccc(C#CC2=CC(=O)CC(C)(C)C2)cc1	esBAF inh 44.9 (no result: HSF1 inh, MITF TRPM1 HTS, HSF1 activator)
CCN(CC)c1ccc2cc(C(=O)Nc3ccccn3)c(=O)oc2c1	esBAF inh 49
COc1ccc(/C(N)=N/OC(=O)CCc2ccccc2)cc1	HSF1 activator 55
CNCc1c(OCc2ccccc2)ccc2ccccc12	none (no result: MITF TRPM1 HTS)
O=C(Nc1csc([N+](=O)[O-])c1)Nc1c(Cl)cccc1Cl	none (no result: MITF TRPM1 HTS, esBAF inh)
c1cncc(-c2nnc(SCc3nc4ccccc4[nH]3)o2)c1	HSF1 inh -67.9 (no result: MITF TRPM1 HTS)
C[C@@H]1CCCCO[C@H](CN(C)Cc2ccc(C(=O)O)cc2)[C@H](C)CN([C@@H](C)CO)C(=O)c2cc(NS(=O)(=O)c3cn(C)cn3)ccc2O1	none (no result: HSF1 inh, MITF TRPM1 HTS, HSF1 activator, Wnt act, SMARCA2 act)
O=C(Cn1cnc2ccccc2c1=O)NCc1ccc2c(c1)OCO2	none (no result: HSF1 inh, HSF1 activator, Wnt act)
CC(=O)Nc1nc(C)cs1	none
COc1ccc(CCNC(=O)c2cc(-c3cccs3)on2)cc1OC	none (no result: SMARCA2 act)
